# Several values for one entry are separate records, joined by “and”; a condition that tells them apart may be missing. Equal entries are not always repeated. Where two headings read alike, the source gives them in different places.
# Legend:
# AURKC = details: concentration: 1 μM, replicates: in singlicate; n = 1
# AXL = details: concentration: 1 μM, replicates: in singlicate, n = 1
# BIKE = tested on: T1, BIKE; details: concentration: 1 μM, replicates: in singlicate, n = 1
# T1 construct: gene BMP2K
# BLK = details: concentration: 1 μM, replicates: in singlicate; n = 1
# BMPR1A = details: concentration: 1 μM, replicates: in singlicate; n = 1
# BMPR1B = details: concentration: 1 μM, replicates: in singlicate, n = 1
# BMPR2 = details: concentration: 1 μM, replicates: in singlicate, n = 1
# BMX = details: concentration: 1 μM, replicates: in singlicate, n = 1
# BRAF = details: concentration: 1 μM, replicates: in singlicate, n = 1
# BRK = tested on: T2, BRK; details: concentration: 1 μM, replicates: in singlicate, n = 1
# T2 construct: gene PTK6
# BRSK1 = details: concentration: 1 μM, replicates: in singlicate; n = 1
# BRSK2 = details: concentration: 1 μM, replicates: in singlicate; n = 1
# BTK = details: concentration: 1 μM, replicates: in singlicate, n = 1
# BUB1 = details: concentration: 1 μM, replicates: in singlicate, n = 1
# CAMK1B = details: concentration: 1 μM, replicates: in singlicate, n = 1
# CAMK1D = details: concentration: 1 μM, replicates: in singlicate, n = 1
# CAMK1G = details: concentration: 1 μM, replicates: in singlicate; n = 1
# CAMK1 = details: concentration: 1 μM, replicates: in singlicate, n = 1
# CAMK2A = details: concentration: 1 μM, replicates: in singlicate; n = 1
# CAMK2B = details: concentration: 1 μM, replicates: in singlicate; n = 1
# 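Note: KINOMEscan kinase panel screen.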
compound,measurement,setting,value
Fc1cccc(COc2ccc(Nc3ncnc4cc[nH]c34)cc2Cl)c1,%Inh,AURKC,8%
same,%Inh,AXL,16%
same,%Inh,BIKE,9%
same,%Inh,BLK,1%
same,%Inh,BMPR1A,21%
same,%Inh,BMPR1B,16%
same,%Inh,BMPR2,15%
same,%Inh,BMX,6%
same,%Inh,BRAF,0%
same,%Inh,BRK,11%
same,%Inh,BRSK1,2%
same,%Inh,BRSK2,0%
same,%Inh,BTK,0%
same,%Inh,BUB1,1%
same,%Inh,CAMK1B,7%
same,%Inh,CAMK1D,0%
same,%Inh,CAMK1G,10%
same,%Inh,CAMK1,29%
same,%Inh,CAMK2A,27%
same,%Inh,CAMK2B,28%
CS(=O)(=O)CCNCc1nc(-c2ccc3ncnc(Nc4ccc(OCc5cccc(F)c5)c(Cl)c4)c3c2)cs1.Cl [GW583340],%Inh,AURKC,0%
same,%Inh,AXL,0%
same,%Inh,BIKE,0%
same,%Inh,BLK,25%
same,%Inh,BMPR1A,0%
same,%Inh,BMPR1B,0%
same,%Inh,BMPR2,0%
same,%Inh,BMX,0%
same,%Inh,BRAF,0%
same,%Inh,BRK,0%
same,%Inh,BRSK1,0%
same,%Inh,BRSK2,0%
same,%Inh,BTK,0%
same,%Inh,BUB1,0%
same,%Inh,CAMK1B,6%
same,%Inh,CAMK1D,15%
same,%Inh,CAMK1G,2%
same,%Inh,CAMK1,20%
same,%Inh,CAMK2A,0%
same,%Inh,CAMK2B,0%
C[C@@H]1CCN(C(=O)CO)C[C@@H]1N(C)c1ncnc2[nH]ccc12,%Inh,AURKC,0%
same,%Inh,AXL,0%
same,%Inh,BIKE,19%
same,%Inh,BLK,2%
same,%Inh,BMPR1A,23%
same,%Inh,BMPR1B,0%
same,%Inh,BMPR2,0%
same,%Inh,BMX,0%
same,%Inh,BRAF,0%
same,%Inh,BRK,0%
same,%Inh,BRSK1,13%
same,%Inh,BRSK2,0%
same,%Inh,BTK,0%
same,%Inh,BUB1,0%
same,%Inh,CAMK1B,29%
same,%Inh,CAMK1D,0%
same,%Inh,CAMK1G,0%
same,%Inh,CAMK1,0%
same,%Inh,CAMK2A,0%
same,%Inh,CAMK2B,0%
Cc1cccc(-c2nc(Nc3ccc4[nH]nnc4c3)c3ccccc3n2)n1 [GW867587],%Inh,AURKC,0%
same,%Inh,AXL,0%
same,%Inh,BIKE,0%
same,%Inh,BLK,3%
same,%Inh,BMPR1A,0%
same,%Inh,BMPR1B,0%
same,%Inh,BMPR2,8%
same,%Inh,BMX,0%
same,%Inh,BRAF,0%
same,%Inh,BRK,0%
same,%Inh,BRSK1,0%
same,%Inh,BRSK2,0%
same,%Inh,BTK,0%
same,%Inh,BUB1,13%
same,%Inh,CAMK1B,0%
same,%Inh,CAMK1D,0%
same,%Inh,CAMK1G,0%
same,%Inh,CAMK1,0%
same,%Inh,CAMK2A,0%
same,%Inh,CAMK2B,8%
Cn1ccc2ncnc(Oc3ccc(NC(=O)Nc4cccnc4)c(Cl)c3)c21,%Inh,AURKC,0%
same,%Inh,AXL,7%
same,%Inh,BIKE,0%
same,%Inh,BLK,8%
same,%Inh,BMPR1A,0%
same,%Inh,BMPR1B,0%
same,%Inh,BMPR2,7%
same,%Inh,BMX,0%
same,%Inh,BRAF,0%
same,%Inh,BRK,0%
same,%Inh,BRSK1,6%
same,%Inh,BRSK2,0%
same,%Inh,BTK,0%
same,%Inh,BUB1,5%
same,%Inh,CAMK1B,0%
same,%Inh,CAMK1D,0%
same,%Inh,CAMK1G,27%
same,%Inh,CAMK1,21%
same,%Inh,CAMK2A,0%
same,%Inh,CAMK2B,18%
Cn1cc(-c2ccc3c(c2)CCN3C(=O)Cc2cccc(C(F)(F)F)c2)c2c(N)ncnc21 [GSK2606414],%Inh,AURKC,29%
same,%Inh,AXL,41%
same,%Inh,BIKE,26%
same,%Inh,BLK,36%
same,%Inh,BMPR1A,0%
same,%Inh,BMPR1B,0%
same,%Inh,BMPR2,0%
same,%Inh,BMX,2%
same,%Inh,BRAF,12%
same,%Inh,BRK,3%
same,%Inh,BRSK1,12%
same,%Inh,BRSK2,0%
same,%Inh,BTK,0%
same,%Inh,BUB1,6%
same,%Inh,CAMK1B,11%
same,%Inh,CAMK1D,10%
same,%Inh,CAMK1G,0%
same,%Inh,CAMK1,4%
same,%Inh,CAMK2A,0%
same,%Inh,CAMK2B,0%
Fc1cccc(COc2ccc(Nc3ncnc4sc(-c5ccc[nH]5)cc34)cc2Cl)c1 [GW707818],%Inh,AURKC,9%
same,%Inh,AXL,0%
same,%Inh,BIKE,24%
same,%Inh,BLK,0%
same,%Inh,BMPR1A,25%
same,%Inh,BMPR1B,0%
same,%Inh,BMPR2,1%
same,%Inh,BMX,6%
same,%Inh,BRAF,0%
same,%Inh,BRK,0%
same,%Inh,BRSK1,1%
same,%Inh,BRSK2,16%
same,%Inh,BTK,5%
same,%Inh,BUB1,25%
same,%Inh,CAMK1B,9%
same,%Inh,CAMK1D,22%
same,%Inh,CAMK1G,0%
same,%Inh,CAMK1,25%
same,%Inh,CAMK2A,0%
same,%Inh,CAMK2B,0%
COc1ccc(-c2nc3n(c2-c2ccncc2)CCC3)cc1 [SKF-104493],%Inh,AURKC,0%
same,%Inh,AXL; 1 µM,14% and 0%
same,%Inh,BIKE; 1 µM,10% and 0%
same,%Inh,BLK,0%
same,%Inh,BMPR1A,0%
same,%Inh,BMPR1B; 1 µM,0% and 1%
same,%Inh,BMPR2; 1 µM,39% and 2%
same,%Inh,BMX; 1 µM,0% and 11%
same,%Inh,BRAF; 1 µM,23% and 0%
same,%Inh,BRK; 1 µM,2% and 0%
same,%Inh,BRSK1,0%
same,%Inh,BRSK2,0%
same,%Inh,BTK; 1 µM,14% and 0%
same,%Inh,BUB1; 1 µM,67% and 78%
same,%Inh,CAMK1B; 1 µM,0% and 26%
same,%Inh,CAMK1D; 1 µM,12% and 7%
same,%Inh,CAMK1G,0%
same,%Inh,CAMK1; 1 µM,0% and 7%
same,%Inh,CAMK2A,0%
same,%Inh,CAMK2B,0%
COc1ccc(NC(=O)c2ccc(-c3cc(-c4nnc(C)o4)ccc3C)cc2)cc1 [GW595885],%Inh,AURKC,5%
same,%Inh,AXL,0%
same,%Inh,BIKE,14%
same,%Inh,BLK,34%
same,%Inh,BMPR1A,0%
same,%Inh,BMPR1B,0%
same,%Inh,BMPR2,0%
same,%Inh,BMX,10%
same,%Inh,BRAF,1%
same,%Inh,BRK,11%
same,%Inh,BRSK1,0%
same,%Inh,BRSK2,0%
same,%Inh,BTK,0%
same,%Inh,BUB1,40%
same,%Inh,CAMK1B,4%
same,%Inh,CAMK1D,8%
same,%Inh,CAMK1G,0%
same,%Inh,CAMK1,4%
same,%Inh,CAMK2A,0%
same,%Inh,CAMK2B,0%
CCc1nc(-c2cccc(C)c2)c(-c2ccnc(NC(=O)c3ccccc3)c2)s1,%Inh,AURKC,0%
same,%Inh,AXL,0%
same,%Inh,BIKE,0%
same,%Inh,BLK,16%
same,%Inh,BMPR1A,0%
same,%Inh,BMPR1B,9%
same,%Inh,BMPR2,8%
same,%Inh,BMX,0%
same,%Inh,BRAF,17%
same,%Inh,BRK,0%
same,%Inh,BRSK1,0%
same,%Inh,BRSK2,17%
same,%Inh,BTK,42%
same,%Inh,BUB1,17%
same,%Inh,CAMK1B,0%
same,%Inh,CAMK1D,7%
same,%Inh,CAMK1G,0%
same,%Inh,CAMK1,13%
same,%Inh,CAMK2A,4%
same,%Inh,CAMK2B,0%

# From article PMC5540273 (PLoS ONE, 2017)
